Records with an inconclusive call do not appear. Activity calls are given as the source filed them. Calls come from the whole dose curve.
Potency is the fitted concentration of half-maximal effect.

The first experiment is described as follows: Cytotoxicity counterscreen for inhibitors of SARS-CoV-2 cell entry (AID 1645845). Note: nearly all actives have a fitted effect of over 50% in size. The following applies: cell viability (SARS-CoV-2 entry assay cells); series mostly up to 57.1 µM. In a few lines:
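ATP-content luminescence (ATPLite 1step, 15 min RT) read after 48 h compound exposure of Expi293F cells stably expressing human ACE2; normalized to cells-only wells and media-only wells.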
A general note: A counterscreen serves to expose hits that act by an unwanted route or on another target.
Turning to `Cn1c(NC[C@@H](N)Cc2ccccc2)nc(-c2ccncc2)c(-c2ccc3ccccc3c2)c1=O`, the Potency result was “inactive”.
With `c1ccc(-c2cc(CCC3CCNCC3)c3ccccc3n2)cc1`, the Potency entry was “inactive”.
Consider `COc1cc(N2CCN(C)CC2)ccc1Nc1nccc(-c2cn(C)c3cnccc23)n1`, for which the Potency result was “inactive”.
Take `CC(C)C[C@H](NC(=O)[C@H](Cc1ccccc1)NC(=O)OCc1ccccc1)C(=O)C=O`: the Potency entry was “inactive”.
With `CC(C)(O)CNc1ncc(-c2ccnc(Nc3ccncc3)n2)c(CC2CC2)n1`, the Potency is 25.1 µM (active).

The nature of a further experiment: Primary qHTS to identify inhibitors of SARS-CoV-2 cell entry (AID 1645846). Note: nearly all actives have a fitted effect of over 45% in size. The following applies: SARS-CoV-2 pseudovirus cell entry assay, luminescence; activity change, negative = inhibition: at 57.1 µM (top of the series) unless noted. In a few lines: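 HEK293 cells stably expressing human ACE2, pre-treated 1 h with compound, then infected with MLV particles pseudotyped with Wuhan-Hu-1 spike (C-terminal 19-aa truncation). Luciferase luminescence after 48 h at 37 °C, normalised to spike PP and bald PP.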
(Quantitative high-throughput screening tests each substance at several concentrations.)
Take `Cn1c(NC[C@@H](N)Cc2ccccc2)nc(-c2ccncc2)c(-c2ccc3ccccc3c2)c1=O`: the Potency is 28.2 µM (active).
As for `Cc1nc2ccc(-n3ncc(C(=O)c4cc5ccccc5[nH]4)c3N)cc2[nH]1`, the Potency is 11.2 µM (active).
For the compound `COCCN1CCN(Cc2ccc(-c3n[nH]c4c3C(=O)c3c(NC(=O)NN5CCOCC5)cccc3-4)cc2)CC1`, the activity change, negative = inhibition is -93.4%.
On to `CC(C)C[C@H](NC(=O)[C@H](Cc1ccccc1)NC(=O)OCc1ccccc1)C(=O)C=O`, for which the Potency is 14.1 µM (active).
`CC(C)(O)CNc1ncc(-c2ccnc(Nc3ccncc3)n2)c(CC2CC2)n1`: the Potency is 10 µM (active).

Source of the values: PubChem BioAssay (NCATS).
